Experiment [1] can be described thus: qHTS for Inhibitors of the Functional Ribonucleoprotein Complex (vRNP) of Lymphocytic Choriomeningitis Arenaviruses (LCMV): Viability assay - alamar blue signal for LCMV Primary Screen (AID 1347085; calls by dose curve; tested in HEK293 reporter line; also: nearly all actives have a fitted effect of over 80% in size; also: potency is read from the fitted curve at half-maximal effect). (Quantitative high-throughput screening tests each substance at several concentrations.)
Experiment [2] concerns the target Nucleoprotein (Lymphocytic choriomeningitis virus (strain Armstrong)) (UniProt P09992). As to the kind of experiment: qHTS for Inhibitors of the Functional Ribonucleoprotein Complex (vRNP) of Lymphocytic Choriomeningitis Arenaviruses (LCMV): LCMV Primary Screen - GLuc reporter signal (AID 1347086). Also: nearly all actives have a fitted effect of over 70% in size. Also: potency is read from the fitted curve at half-maximal effect. As to activity change, negative = inhibition: % is scaled to controls: 0 for no effect and ±100 for the full control effect.
Experiment [3] is described as follows: Cytotoxicity counterscreen for inhibitors of SARS-CoV-2 cell entry (AID 1645845). Also: nearly all actives have a fitted effect of over 50% in size. In a few lines:
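Counterscreen run in the same HEK293-ACE2 line as the pseudotyped-particle entry assay, without particles. Viability after 48 h at 37 C was read as ATP luminescence, scaled between cell-containing and cell-free wells.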
In general terms: Counterscreens check selectivity or assay interference.

The nature of experiment [4]: Primary qHTS to identify inhibitors of SARS-CoV-2 cell entry (AID 1645846). Also: nearly all actives have a fitted effect of over 45% in size. To be noted: activity change, negative = inhibition: at 57.1 µM (top of the series) unless noted. In a few lines: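 HEK293-ACE2 (Expi293F, stable hACE2), 1500 cells/well, o/n 37C; cpd 23 nL pin, 1 h; MLV-PP w/ SARS-CoV-2-S (Wuhan-Hu-1, Δ19 C-term); 48 h 37C; Bright-Glo luminescence; normalized vs S-PP and bald PP.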

The nature of experiment [5]: High Content Imaging Cell-Based qHTS for Inhibitors of the mTORC1 Signaling Pathway in MEF (Tsc2-/-, p53-/-) Cells (AID 2666; active = well fitted curve in the direction sought with a large enough effect; an effect the other way counts as inactive or inconclusive;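 also: percent of cells scored positive for phospho-rpS6 Ser235/236 immunostaining by imaging; potency is read from the fitted curve at half-maximal effect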). In a few lines: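 MEF Tsc2-/- p53-/- (empty vector), DMEM/10% FBS; cpd 24 h 37 °C; PFA fix, Alexa-488 p-rpS6 S235/236 Ab, Hoechst; imaged; rapamycin-defined inhibition; % positive cells/well.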
Experiment [6] in a line: High Content Imaging Cell-Based qHTS for Inhibitors of the mTORC1 Signaling Pathway in MEF Cells (AID 2667; active = well fitted curve in the direction sought with a large enough effect; an effect the other way counts as inactive or inconclusive; also: potency is read from the fitted curve at half-maximal effect). In a few lines:
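Read-out is the share of phospho-rpS6-positive cells per well, from Hoechst-normalized Alexa-488 Ser235/236 staining imaged on IN Cell. Cells: WT Tsc2-expressing Tsc2-/-, p53-/- MEFs exposed to compound for 24 hrs.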

Experiment [7] can be described thus: Validation screen for inhibitors of Lassa infection (AID 463096). Also: potency is read from the fitted curve at half-maximal effect.
The target in experiment [8] is M-phase phosphoprotein 8 (Homo sapiens) (UniProt Q99549). Description: qHTS Validation Assay for Inhibitors for MPP8 Chromodomain Interactions with Methylated Histone Tails (AID 488949; active = well fitted curve in the direction sought with a large enough effect; an effect the other way counts as inactive or inconclusive;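 also: AlphaScreen signal from MPP8 chromodomain bound to biotinylated H3K9me3 peptide; top concentration of the series differs between compounds; % is scaled to controls: 0 for no effect and ±100 for the full control effect; nearly all actives have a fitted effect of over 55% in size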). In a few lines: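 AlphaScreen read-out: streptavidin donor and nickel chelate acceptor beads (final 10 ug/mL), 30 min in the dark at RT. Complex of 50 nM MPP8 and 50 nM b-H3(1-18)K9me3 peptide had been exposed to compounds for 30 min beforehand.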
M-phase phosphoprotein 8 (Homo sapiens), sequence (Q99549 whole entry, looked up): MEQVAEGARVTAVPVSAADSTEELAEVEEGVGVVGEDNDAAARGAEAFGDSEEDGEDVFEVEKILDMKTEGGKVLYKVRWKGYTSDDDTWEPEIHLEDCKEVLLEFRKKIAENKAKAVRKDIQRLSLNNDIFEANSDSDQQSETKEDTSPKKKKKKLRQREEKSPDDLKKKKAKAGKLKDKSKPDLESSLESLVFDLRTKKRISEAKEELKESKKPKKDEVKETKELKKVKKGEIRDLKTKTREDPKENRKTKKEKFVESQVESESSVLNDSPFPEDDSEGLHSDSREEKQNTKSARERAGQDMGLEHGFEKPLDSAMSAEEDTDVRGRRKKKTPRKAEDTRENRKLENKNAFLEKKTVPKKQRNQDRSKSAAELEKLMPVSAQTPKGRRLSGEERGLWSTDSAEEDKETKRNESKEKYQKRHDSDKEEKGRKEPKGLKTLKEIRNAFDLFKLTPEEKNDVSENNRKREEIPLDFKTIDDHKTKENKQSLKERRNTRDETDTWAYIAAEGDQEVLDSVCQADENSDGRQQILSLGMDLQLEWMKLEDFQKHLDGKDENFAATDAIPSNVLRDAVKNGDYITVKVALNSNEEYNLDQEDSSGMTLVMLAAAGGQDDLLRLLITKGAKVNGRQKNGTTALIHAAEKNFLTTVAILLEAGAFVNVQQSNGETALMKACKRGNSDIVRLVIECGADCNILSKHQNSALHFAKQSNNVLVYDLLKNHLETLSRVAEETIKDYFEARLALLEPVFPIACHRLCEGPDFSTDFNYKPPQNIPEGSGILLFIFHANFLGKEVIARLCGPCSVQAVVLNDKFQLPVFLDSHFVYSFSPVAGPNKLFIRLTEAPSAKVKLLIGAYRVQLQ

Experiment [9] can be described thus: Inducers of the Endoplasmic Reticulum Stress Response (ERSR) in human glioma: Validation (AID 504836; active = well fitted curve in the direction sought with a large enough effect; an effect the other way counts as inactive or inconclusive; also: 0% is about no effect). A digest of the protocol:
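Stably transfected U87-MG glioma cells carrying a GRP78-based luciferase sensor; 16 h compound incubation. Luminescence end-point read 10 min after Bright-Glo addition at room temperature.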

In experiment [10] the target is Glutaminase kidney isoform, mitochondrial (Homo sapiens) (UniProt O94925). As to the kind of experiment: qHTS for Inhibitors of Glutaminase (GLS): LOPAC Validation (AID 624146; active = well fitted curve in the direction sought with a large enough effect; an effect the other way counts as inactive or inconclusive;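 also: glutamate product detected by oxidase and peroxidase coupled Amplex red fluorescence gain; % is scaled to controls: 0 for no effect and ±100 for the full control effect; nearly all actives have a fitted effect of over 60% in size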). In a few lines:
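Enzyme dispensed in phosphate buffer (45 mM, pH 8.2, 0.02% Tween-20), compounds pinned in, then 1 mM L-glutamine solution and the glutamate oxidase–HRP–Amplex Red mix added; fluorescence read immediately and again after 30 min at room temperature.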

Experiment [11] in a line: Confirmatory qHTS to identify inhibitors of SARS-CoV-2 cell entry (AID 1645844). Also: potency is read from the fitted curve at half-maximal effect; nearly all actives have a fitted effect of over 45% in size. In a few lines: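 HEK293-ACE2, overnight seeding; cpd 1 h, 37C/5% CO2; + SARS-CoV-2-S MLV PP (Wuhan-Hu-1, ΔC19); 48 h; Bright-Glo luminescence. Data normalised to S PP and bald PP wells.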
The target of experiment [12] is Bile acid receptor (Homo sapiens) (UniProt Q96RI1). As to the kind of experiment: qHTS assay for small molecule agonists of farnesoid X receptor signaling (AID 588527).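 Also: 0% = vehicle basal and 100% = reference agonist.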 To be noted: HEK293T FXR-UAS-bla, beta-lactamase ratio, 16 h; activation: stronger effect = higher value. A digest of the protocol: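 FXR-UAS-bla HEK293T, 10% dialyzed FBS; cpds up to 92 uM titration, 16 h 37 C; CCF4 dye 2 h RT; fluorescence. Normalized to chenodeoxycholic acid 100 uM (100%) and DMSO (0%); Hill fit gives EC50, efficacy.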
Bile acid receptor (Homo sapiens), sequence (Q96RI1 whole entry, looked up): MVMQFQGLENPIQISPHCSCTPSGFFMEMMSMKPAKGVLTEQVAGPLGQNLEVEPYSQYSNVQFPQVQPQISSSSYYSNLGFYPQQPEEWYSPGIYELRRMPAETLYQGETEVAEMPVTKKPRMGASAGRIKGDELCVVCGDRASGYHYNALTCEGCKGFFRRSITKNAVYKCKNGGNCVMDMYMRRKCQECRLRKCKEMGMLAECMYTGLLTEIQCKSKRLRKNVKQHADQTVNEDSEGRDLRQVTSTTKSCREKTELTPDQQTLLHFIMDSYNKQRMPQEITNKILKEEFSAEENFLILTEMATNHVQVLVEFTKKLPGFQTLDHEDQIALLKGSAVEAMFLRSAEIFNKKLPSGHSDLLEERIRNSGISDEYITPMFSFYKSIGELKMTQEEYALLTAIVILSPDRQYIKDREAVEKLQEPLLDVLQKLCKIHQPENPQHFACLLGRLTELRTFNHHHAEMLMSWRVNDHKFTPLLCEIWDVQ

Experiment [13] deals with Alpha-galactosidase (Coffea arabica) (UniProt Q42656). Description: Counterscreen for Glucocerebrosidase Inhibitors: qHTS Assay for Coffee Bean alpha-Galactosidase at pH 4.5 (AID 957; active = well fitted curve in the direction sought with a large enough effect; an effect the other way counts as inactive or inconclusive;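 also: plate controls were enzyme alone for no effect and no enzyme for full effect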). A digest of the protocol:
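Fluorogenic read-out: 4-methylumbelliferone at Ex 365/Em 440 nm after NaOH/glycine stop (pH 10). Enzyme 2 nM, 4-MU-alpha-galactoside 80 uM, citrate buffer pH 4.5, 20 min RT; normalized to no-enzyme and enzyme controls.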

The target is the same in experiment [14]. As to the kind of experiment: Counterscreen for Glucocerebrosidase Inhibitors: qHTS Assay for Coffee Bean alpha-Galactosidase at pH 5.9 (AID 998; active = well fitted curve in the direction sought with a large enough effect; an effect the other way counts as inactive or inconclusive;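 also: plate controls were uninhibited enzyme for no effect and no-enzyme basal signal for full effect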). In a few lines: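 Enzyme 2 nM + cpd (0.7 nM–77 uM titration) + 4-MU-alpha-Gal 80 uM, pH 5.9 citrate/Tween-20, RT 20 min, NaOH/glycine stop pH 10, fluor 365/440. Normalized to no-enzyme and full-activity controls; Hill-fit AC50.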

Inconclusive results are not listed. Activity calls are given as the source filed them. Unless noted, calls follow the shape of the full dose curve.

Nucleoprotein (Lymphocytic choriomeningitis virus (strain Armstrong)), sequence (P09992 whole entry, looked up): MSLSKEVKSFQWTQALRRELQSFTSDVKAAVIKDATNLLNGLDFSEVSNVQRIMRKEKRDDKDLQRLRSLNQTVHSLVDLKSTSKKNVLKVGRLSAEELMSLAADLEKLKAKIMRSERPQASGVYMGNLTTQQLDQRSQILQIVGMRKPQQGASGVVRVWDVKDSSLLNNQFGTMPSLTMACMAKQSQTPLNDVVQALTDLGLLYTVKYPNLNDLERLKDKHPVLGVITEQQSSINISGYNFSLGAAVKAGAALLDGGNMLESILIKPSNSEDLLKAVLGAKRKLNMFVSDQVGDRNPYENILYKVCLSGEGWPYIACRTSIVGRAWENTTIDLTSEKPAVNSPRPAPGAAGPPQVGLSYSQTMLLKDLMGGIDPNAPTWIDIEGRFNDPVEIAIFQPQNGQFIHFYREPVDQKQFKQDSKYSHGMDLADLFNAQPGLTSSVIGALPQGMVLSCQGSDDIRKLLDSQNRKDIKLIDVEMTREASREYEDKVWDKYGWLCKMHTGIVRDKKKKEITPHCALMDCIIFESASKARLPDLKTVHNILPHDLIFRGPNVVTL
Alpha-galactosidase (Coffea arabica), sequence (Q42656 whole entry, looked up): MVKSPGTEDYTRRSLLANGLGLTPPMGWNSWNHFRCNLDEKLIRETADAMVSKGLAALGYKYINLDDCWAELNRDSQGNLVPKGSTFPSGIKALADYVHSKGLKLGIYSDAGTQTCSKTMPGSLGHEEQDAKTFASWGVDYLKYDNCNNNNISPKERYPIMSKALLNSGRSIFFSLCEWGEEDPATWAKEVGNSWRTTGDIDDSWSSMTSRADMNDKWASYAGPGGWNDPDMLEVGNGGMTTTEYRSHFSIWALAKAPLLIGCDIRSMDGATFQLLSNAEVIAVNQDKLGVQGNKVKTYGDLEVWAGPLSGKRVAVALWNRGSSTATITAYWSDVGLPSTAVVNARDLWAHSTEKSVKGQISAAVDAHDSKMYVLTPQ
Glutaminase kidney isoform, mitochondrial (Homo sapiens), sequence (O94925 whole entry, looked up, canonical isoform): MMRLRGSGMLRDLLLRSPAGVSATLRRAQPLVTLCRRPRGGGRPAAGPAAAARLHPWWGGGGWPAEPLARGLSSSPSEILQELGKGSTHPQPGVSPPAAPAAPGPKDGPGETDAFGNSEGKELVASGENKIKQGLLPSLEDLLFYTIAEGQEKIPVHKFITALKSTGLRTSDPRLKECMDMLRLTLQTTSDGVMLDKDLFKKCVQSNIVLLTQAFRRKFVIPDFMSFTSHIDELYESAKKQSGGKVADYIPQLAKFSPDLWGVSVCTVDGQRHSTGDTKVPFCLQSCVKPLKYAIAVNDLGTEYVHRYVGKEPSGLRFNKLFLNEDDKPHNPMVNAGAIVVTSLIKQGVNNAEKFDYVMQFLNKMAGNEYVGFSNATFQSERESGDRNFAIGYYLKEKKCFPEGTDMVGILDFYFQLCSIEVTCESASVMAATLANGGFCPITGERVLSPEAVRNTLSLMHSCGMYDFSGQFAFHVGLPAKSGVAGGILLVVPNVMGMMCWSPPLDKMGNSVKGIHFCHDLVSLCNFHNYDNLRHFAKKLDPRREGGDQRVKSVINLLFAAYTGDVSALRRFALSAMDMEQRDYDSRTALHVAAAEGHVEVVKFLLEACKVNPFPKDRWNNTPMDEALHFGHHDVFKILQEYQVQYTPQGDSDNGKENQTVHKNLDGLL

Consider `NS(=O)(=O)c1ccc(NC2=CC(=O)c3ccccc3C2=O)cc1`, for which the Potency is 38.5 µM (active) in experiment [1] and 12.2 µM (active) in [2]. Moreover, the Potency result in experiment [3] and in experiment [4] was “inactive” each time.

Turning to `CC12C(=O)OC(=O)C1(C)C1CCC2O1` (stereo not drawn), the Potency in experiment [5] was 9.27 µM (active); in experiment [6] it was 4.65 µM (active); in experiment [7] it was 10 µM (active); in [1], 11.2 µM (active). For the same compound, the Potency result in [8] is “inactive”. Moreover, the compound was classed as inactive in [9] and in [10].

Take `C[C@@]12C=Cc3occc3[C@H]1CC[C@@]13C[C@@H](CC[C@H]12)[C@@](O)(CO)C3`: the Potency entry in experiment [1] and in experiment [2] was “inactive” each time.

As for `CC(=O)O[C@H]1[C@H]2O[C@]23[C@@H]2CC[C@]4(O)C[C@@H](O)CC[C@]4(C)C2CC[C@]3(C)[C@H]1c1ccc(=O)oc1` (stereo partly drawn), the Potency in experiment [2] is 0.316 µM (active).

Turning to `CC(C)(C)c1nc2c3cc[nH]c(=O)c3c3cc(F)ccc3c2[nH]1`, the Potency result in experiment [1], in experiment [2] and in experiment [3] was “inactive” each time. Besides, the Potency in experiment [11] was 1.71 µM (active).

`CCCCC[C@H]1CCCCC[C@@H](O)C[C@H](O)[C@H](O)/C=C/C(=O)O1`: the Potency entry in [1] is “inactive”.

With `N#Cc1cc([N+](=O)[O-])c2sc(C(N)=O)[n+]([O-])c2c1`, the outcome in [9] was inactive. Moreover, the Potency entry in experiment [1] and in [2] was “inactive” in each case.

On to `Cc1cccc(O)c1C`, for which the activation in experiment [12] was -0.773% (inactive). In addition, the Potency entry in experiment [1] and in [2] was “inactive” each time.

For the compound `Nc1ccc(N=Nc2ccc(-c3ccc(N=Nc4c(S(=O)(=O)O)cc5cc(S(=O)(=O)O)c(N=Nc6ccccc6)c(O)c5c4N)cc3)cc2)c(N)c1`, the Potency entry in experiment [2] was “inactive”.

As to `CN(C)c1ccc2cc(C(=O)N[C@@H](CCCN=C(N)CCl)C(=O)NCc3ccccc3)ccc2c1`, the Potency in [1] is 34.3 µM (active). For the same compound, the Potency entry in experiment [3] is “inactive”. Further, the activity change, negative = inhibition in [4] was -26.4%.

Take `C=CC(=O)N1CCC[C@@H](n2nc(-c3ccc(Oc4ccccc4)cc3)c3c(N)ncnc32)C1`: the Potency in experiment [1] is 21.7 µM (active). The Potency entry in experiment [3] and in experiment [4] was “inactive” throughout.

As for `COc1c(O)c(=O)n2c3ccccc3c3ccnc1c32`, in [2], the Potency entry is “inactive”.

Consider `Cc1ccc(O)c(N=Nc2ccccc2)n1`, for which the call in [13], in experiment [14] and in [9] was inactive. In addition, the Potency result in experiment [1] and in experiment [2] was “inactive” each time.

Values taken from PubChem BioAssay (NCATS).
